Assay results as given in PubChem BioAssay (Tox21).
Where “and” joins values, the source holds several entries; their conditions need not be identical. Equal values may be shown once. Inconclusive results are not listed. More than one record can exist for a structure, and the calls need not agree. Calls of active or inactive are those of the source. Unless noted, the call rests on the fitted dose curve; in most records, active means well fitted curve in the direction sought with a large enough effect in the repeat runs; inconclusive means weak or mixed curves; inactive means no such curve, though single readings can be large; an effect the other way counts as inactive or inconclusive.

Key:
[1] = qHTS assay for small molecule agonists of the p53 signaling pathway (AID 651631; calls by dose curve; further: nearly all actives have a fitted effect of over 15% in size; further: potency means the concentration at half of the fitted maximal effect)
Method in brief: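 Quantitative high-throughput format: 4,000 p53RE-bla HCT-116 cells/well, 5 h pre-incubation, 16 h compound exposure at 37 °C, 2 h room-temperature substrate step, fluorescence intensity measured.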

[2] = qHTS assay for small molecules that induce genotoxicity in human embryonic kidney cells expressing luciferase-tagged ATAD5 (AID 651632); further: nearly all actives have a fitted effect of over 15% in size; further: potency means the concentration at half of the fitted maximal effect
Method in brief: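 Increased luciferase signal from ATAD5-tagged reporter cells indicates DNA-damage-driven ATAD5 induction. HEK293T cells are treated for 16 hr at 37C before detection with Amplite.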

[3] = qHTS assay for small molecule agonists of the p53 signaling pathway - cell viability (AID 651633; calls by dose curve; further: nearly all actives have a fitted effect of over 30% in size; further: potency means the concentration at half of the fitted maximal effect;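 on activity change, negative = cytotoxicity: p53RE-bla HCT reporter cells with a stable beta-lactamase p53 reporter; series mostly up to about 83 µM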)
Method in brief: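 Viability counter-read: CellTiter-Glo luminescence (30 min, room temperature) in the same p53RE-bla plates. These plates had been exposed to compounds for 16 h at 37 C.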

[4] = qHTS assay for small molecules that induce genotoxicity in human embryonic kidney cells expressing luciferase-tagged ATAD5 - cell viability (AID 651634; calls by dose curve; further: nearly all actives have a fitted effect of over 25% in size; further: potency means the concentration at half of the fitted maximal effect)
Method in brief: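 Cytotoxicity counterscreen in HEK293T cells bearing an ATAD5-luciferase reporter: live-cell protease activity measured by CellTiter-Fluor fluorescence after 15.5 hr compound exposure.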

[5] = qHTS assay for small molecule disruptors of the mitochondrial membrane potential - cell viability (AID 720634; calls by dose curve;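 further: human HepG2 liver cancer cells; series mostly up to about 83 µM; nearly all actives have a fitted effect of over 20% in size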)
Method in brief: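 After overnight attachment at 37 C, HepG2 cells received compound or DMSO vehicle for 1 hr. Viability is then taken from ATP-driven luminescence following a 30 min room-temperature CellTiter-Glo step.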

[6] = qHTS assay for small molecule disruptors of the mitochondrial membrane potential (AID 720635); further: potency means the concentration at half of the fitted maximal effect
Method in brief: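 Mitochondrial membrane potential tracked with Mito-MPS dye, red aggregates (ex 540/em 590 nm) against green monomers (ex 490/em 535 nm). Compound treatment 1 hr at 37C, dye 30 min in HepG2.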

[7] = qHTS assay to test for compound auto fluorescence at 590 nm (red) in HepG2 cells (AID 720674)
Method in brief: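 Red autofluorescence (Ex/Em 540/590 nm, Rose Bengal sodium equivalents) was measured in HepG2 cells, 2,000 per well in MEM plus 10% FBS, plated overnight at 37 C. Readings were taken 1 hr after adding 23 nL compound or DMSO, at 37 C and 5% CO2.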

[8] = qHTS assay to test for compound auto fluorescence at 535 nm (green) in HepG2 cells (AID 720675)
[9] = qHTS assay to test for compound auto fluorescence at 460 nm (blue) in HEK293 cells (AID 720678)
Method in brief: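 Measured: blue fluorescence (Ex 405/Em 460 nm) of compound-treated HEK293 cells, incubated overnight at 37C with 5% CO2 and scaled to triamterene equivalents.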

[10] = qHTS assay to test for compound auto fluorescence at 590 nm (red) in HEK293 cells (AID 720679)
Method in brief: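 Using HEK293 cells at 2,000 per well, the screen added 23 nL of each compound after cell attachment and incubated overnight (37C, 5% CO2). The plate reader then captured red-label fluorescence, Ex/Em 540/590nm.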

[11] = qHTS assay to test for compound auto fluorescence at 535 nm (green) in HEK293 cells (AID 720680)
[12] = qHTS assay to test for compound auto fluorescence at 460 nm (blue) in HEK293 cell free culture (AID 720681)
Method in brief: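 Blue fluorescence (Ex 405/Em 460 nm, triamterene-equivalent) was read immediately after pin transfer of compound or DMSO into medium (DMEM, 10% FBS) without cells.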

[13] = qHTS assay to test for compound auto fluorescence at 535 nm (green) in HEK293 cell free culture (AID 720682)
Method in brief: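 Measurement is a direct plate read of green fluorescence (485 nm in, 535 nm out) after compound addition to serum-supplemented DMEM lacking cells, with fluorescein used to express intensities.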

[14] = qHTS assay to test for compound auto fluorescence at 590 nm (red) in HEK293 cell free culture (AID 720683)
Method in brief: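 Red-channel autofluorescence of compounds in culture medium (DMEM, 10% FBS), no cells, measured at 540/590 nm. Rose Bengal sodium is the reference fluorophore for equivalence.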

[15] = qHTS assay to test for compound auto fluorescence at 590 nm (red) in HepG2 cell free culture (AID 720684)
Method in brief: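 Steps: dispense MEM/10% FBS medium, no cells; pin compound or DMSO vehicle; read red channel, Ex/Em 540/590 nm. Output given as Rose Bengal sodium equivalents.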

[16] = qHTS assay to test for compound auto fluorescence at 460 nm (blue) in HepG2 cell free culture (AID 720685)
Method in brief: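 Compound (23 nL) or DMSO pinned into cell-free MEM with 10% FBS; blue fluorescence read at 405/460 nm excitation/emission, expressed as auto-fluorescence equivalency to triamterene.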

[17] = qHTS assay to test for compound auto fluorescence at 535 nm (green) in HepG2 cell free culture (AID 720686)
[18] = qHTS assay to test for compound auto fluorescence at 460 nm (blue) in HepG2 cells (AID 720687)
Method in brief: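 Blue-channel autofluorescence (Ex/Em 405/460 nm, triamterene-equivalent) was measured after 1 hr compound exposure at 37 C, 5% CO2. Cells were HepG2, plated overnight at 37 C in MEM plus 10% FBS.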

[19] = target: Glucocorticoid receptor (Homo sapiens) (UniProt P04150); experiment: qHTS assay to identify small molecule agonists of the glucocorticoid receptor (GR) signaling pathway (AID 720691; active means well fitted activation curve with a large enough effect in the signal ratio in the repeat runs, not every such curve was filed as active; the % refers to the signal ratio)
Method in brief: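 Agonist mode in a HeLa line carrying a GRE-controlled beta-lactamase reporter. Compounds act for 18 h at 37 C before a 2 h room-temperature FRET substrate step and fluorescence reading.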

[20] = target: Glucocorticoid receptor (Homo sapiens) (UniProt P04150); experiment: qHTS assay to identify small molecule antagonists of the glucocorticoid receptor (GR) signaling pathway (AID 720692; active means well fitted inhibition curve with a large enough effect in the signal ratio in the repeat runs, not every such curve was filed as active; the % refers to the signal ratio)
Method in brief: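 Cells plated, rested 4 h at 37 C/5% CO2; compounds in DMSO pin-transferred; dexamethasone added to 5 nM final; 18 h at 37 C; B/G FRET substrate added, 2 h room temperature; fluorescence measured.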
On the % scale 0 is the no-effect control and ±100 the full control effect.

Chain of Glucocorticoid receptor (Homo sapiens) (P04150 whole entry, looked up): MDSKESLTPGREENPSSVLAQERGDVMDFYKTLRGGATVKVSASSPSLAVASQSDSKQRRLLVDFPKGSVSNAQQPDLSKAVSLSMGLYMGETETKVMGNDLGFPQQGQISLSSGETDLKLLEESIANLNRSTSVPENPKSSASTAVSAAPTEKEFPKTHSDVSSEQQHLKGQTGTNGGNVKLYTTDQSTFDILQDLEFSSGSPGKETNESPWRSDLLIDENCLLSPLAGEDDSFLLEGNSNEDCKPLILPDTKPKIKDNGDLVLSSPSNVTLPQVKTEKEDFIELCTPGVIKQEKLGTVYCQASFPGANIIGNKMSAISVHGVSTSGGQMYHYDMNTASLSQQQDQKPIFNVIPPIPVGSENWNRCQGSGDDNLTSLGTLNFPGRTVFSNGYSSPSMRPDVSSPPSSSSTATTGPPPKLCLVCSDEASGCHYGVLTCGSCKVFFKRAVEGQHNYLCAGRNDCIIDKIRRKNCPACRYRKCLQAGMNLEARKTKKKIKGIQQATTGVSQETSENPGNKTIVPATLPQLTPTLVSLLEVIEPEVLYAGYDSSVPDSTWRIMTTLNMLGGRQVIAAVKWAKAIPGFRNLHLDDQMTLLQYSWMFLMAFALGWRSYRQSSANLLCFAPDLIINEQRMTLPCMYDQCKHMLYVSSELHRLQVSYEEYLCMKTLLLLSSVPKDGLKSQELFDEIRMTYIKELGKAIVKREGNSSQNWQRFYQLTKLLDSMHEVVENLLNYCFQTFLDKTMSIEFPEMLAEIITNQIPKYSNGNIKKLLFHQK

C(/C=C/C=C/Nc1ccccc1)=Nc1ccccc1
inactive: Potency [1] | Potency [2] | Potency [3] | Potency [4] | Potency [5] | Potency [6] | outcome [7] | outcome [8] | Potency [9] | outcome [10] | outcome [11] | Potency [12] | outcome [13] | outcome [14] | outcome [15] | outcome [16] | outcome [17]

Cc1cc(C)n(CO)n1
inactive: Potency [1] | Potency [2] | Potency [3] | Potency [4] | Potency [5] | Potency [6] | outcome [7] | outcome [8] | Potency [9] | outcome [10] | outcome [11] | Potency [12] | outcome [13] | outcome [14] | outcome [15] | outcome [16] | outcome [17] | outcome [18] | Potency [19] | Potency [20]

CC(CN=Cc1ccccc1O)N=Cc1ccccc1O (centres undefined)
inactive: Potency [1] | Potency [2] | Potency [3] | Potency [4] | Potency [5] | Potency [6] | outcome [7] | outcome [8] | outcome [10] | outcome [11] | Potency [12] | outcome [13] | outcome [14] | outcome [15] | outcome [16] | outcome [17] | outcome [18] | Potency [19]

C[C@H](CN1CCCC1)C(=O)c1ccc(C(F)(F)F)cc1
inactive: Potency [1] | Potency [2] | Potency [3] | Potency [4] | Potency [5] | Potency [6] | outcome [7] | outcome [8] | Potency [9] | outcome [10] | outcome [11] | Potency [12] | outcome [13] | outcome [15] | outcome [16] | outcome [17] | outcome [18] | Potency [20]

CC(C)C[C@H](NC(=O)[C@H](Cc1ccccc1)NC(=O)c1cnccn1)B(O)O
active: Potency [1] 15 nM and 9.4 nM | Potency [2] 21.1 nM and 18.8 nM | Potency [3] 376 nM and 211 nM | Potency [4] 376 nM and 94.4 nM
inactive: Potency [5] | Potency [6] | outcome [7] | outcome [8] | Potency [9] | outcome [10] | outcome [11] | Potency [12] | outcome [13] | outcome [14] | outcome [15] | outcome [16] | outcome [17] | outcome [18] | Potency [19]

CCCC(=O)OCCC(C)C
inactive: Potency [1] | Potency [2] | Potency [3] | Potency [4] | Potency [5] | Potency [6] | outcome [7] | outcome [8] | outcome [10] | outcome [11] | Potency [12] | outcome [13] | outcome [14] | outcome [15] | outcome [16] | outcome [17] | Potency [19] | Potency [20]

O=C(O)c1cc(C(=O)O)cc([N+](=O)[O-])c1
inactive: Potency [1] | Potency [2] | Potency [3] | Potency [4] | Potency [5] | Potency [6] | outcome [7] | outcome [8] | Potency [9] | outcome [10] | outcome [11] | Potency [12] | outcome [13] | outcome [14] | outcome [15] | outcome [16] | outcome [17] | outcome [18] | Potency [19] | Potency [20]

CCCCCCCCS
inactive: Potency [1] | Potency [2] | Potency [3] | Potency [4] | Potency [5] | Potency [6] | outcome [7] | outcome [8] | outcome [10] | outcome [11] | Potency [12] | outcome [13] | outcome [14] | outcome [15] | outcome [16] | outcome [17] | outcome [18]

CCCCOC(=O)C(C)Oc1ccc(Oc2ccc(C(F)(F)F)cn2)cc1 (centres undefined)
inactive: Potency [1] | Potency [2] | Potency [3] | Potency [4] | Potency [5] | Potency [6] | outcome [7] | outcome [8] | Potency [9] | outcome [10] | outcome [11] | Potency [12] | outcome [13] | outcome [14] | outcome [15] | outcome [16] | outcome [17] | outcome [18] | Potency [19]

COC(=O)C(C)(C)C
inactive: Potency [1] | Potency [2] | Potency [3] | Potency [4] | Potency [5] | Potency [6] | outcome [7] | outcome [8] | Potency [9] | outcome [10] | outcome [11] | Potency [12] | outcome [13] | outcome [14] | outcome [15] | outcome [16] | outcome [17] | outcome [18] | Potency [20]

CC(C)=CCC/C(C)=C/C=N/O
inactive: Potency [1] | Potency [2] | Potency [3] | Potency [4] | Potency [5] | Potency [6] | outcome [7] | outcome [8] | outcome [10] | outcome [11] | Potency [12] | outcome [13] | outcome [14] | outcome [15] | outcome [16] | outcome [17] | Potency [19]

CC1=CC(=C(c2ccc(N)cc2)c2ccc(N)cc2)C=CC1=N
inactive: activation [1] -1.72% [at 8.3 µM] | Potency [2] | Potency [3] | activity, negative = cytotoxicity [4] -19.8% [at 8.08 µM] | activity change, negative = cytotoxicity [5] -6.69% [at 8.08 µM] | outcome [7] | outcome [8] | Potency [9] | outcome [10] | outcome [11] | Potency [12] | outcome [13] | outcome [14] | outcome [15] | outcome [16] | outcome [17] | outcome [18] | activation [19] -0.66% [at 6.9 µM]
active: Potency [4] 11.9 µM | Potency [6] 221 nM and 55 nM

CC(O)C(C)O (centres undefined)
inactive: Potency [1] | Potency [2] | Potency [3] | Potency [4] | Potency [5] | Potency [6] | outcome [7] | outcome [8] | Potency [9] | outcome [10] | outcome [11] | Potency [12] | outcome [13] | outcome [14] | outcome [15] | outcome [17] | outcome [18] | Potency [20]

CC(C)CCCCCCCOC(=O)c1ccc(C(=O)OCCCCCCCC(C)C)c(C(=O)OCCCCCCCC(C)C)c1
inactive: Potency [1] | Potency [2] | Potency [3] | Potency [4] | Potency [5] | Potency [6] | outcome [7] | outcome [8] | Potency [9] | outcome [10] | outcome [11] | Potency [12] | outcome [13] | outcome [14] | outcome [15] | outcome [17] | outcome [18] | Potency [19] | Potency [20]
